Measurements reported in PubChem BioAssay (Tox21).
Several values for one entry are separate records, joined by “and”; a condition that tells them apart may be missing. Equal entries are not always repeated. Inconclusive results are not listed. Where a call stands in place of a potency, no number is given. The source holds several records for some structures; these can differ, active in one and inactive in another. Activity calls are given as the source filed them. Calls follow the shape of the dose curve; as a rule, active = well fitted activation curve with a large enough effect in the repeat runs; inconclusive = weak or mixed curves; inactive = no such curve, though single readings can be large or run the other way.
Potency is read from the fitted curve at half-maximal effect.

Each molecule was assayed against Nuclear receptor subfamily 1 group I member 2 (Homo sapiens) (UniProt O75469) (assay: Human pregnane X receptor (PXR) small molecule agonists, qHTS assay (AID 1346982; also: nearly all actives have a fitted effect of over 35% in size)). Details: PXR-Luc HepG2, CYP3A4 luciferase reporter, 24 h; series mostly up to 92.4 µM.
Nuclear receptor subfamily 1 group I member 2 (Homo sapiens), sequence (O75469 whole entry, looked up): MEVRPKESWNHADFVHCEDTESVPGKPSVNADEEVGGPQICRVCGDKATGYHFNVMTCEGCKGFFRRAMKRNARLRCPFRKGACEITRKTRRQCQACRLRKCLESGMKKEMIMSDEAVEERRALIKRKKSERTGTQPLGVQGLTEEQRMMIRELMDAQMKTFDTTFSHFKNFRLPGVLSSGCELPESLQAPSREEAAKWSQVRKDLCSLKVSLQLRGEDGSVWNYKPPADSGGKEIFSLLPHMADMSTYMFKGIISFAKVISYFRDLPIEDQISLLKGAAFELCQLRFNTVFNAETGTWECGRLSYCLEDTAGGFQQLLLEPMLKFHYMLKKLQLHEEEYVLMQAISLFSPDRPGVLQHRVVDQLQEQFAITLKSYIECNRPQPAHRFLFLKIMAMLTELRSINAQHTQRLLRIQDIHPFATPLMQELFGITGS
Excerpt: National Center for Advancing Translational Sciences [NCATS]
NIH Chemical Genomics Center [NCGC]
U.S. Environmental Protection Agency [EPA]
National Institutes of Environmental Health Sciences [NIEHS]
National Toxicology Program [NTP]
The human pregnane X receptor (hPXR) regulates the expression of several drug metabolizing enzymes and induction of these proteins is a major mechanism for developing drug resistance in cancer. One such key enzyme catalyzing the drug metabolism is cytochrome P450 3A4 (CYP3A4). Changes in CYP3A4 expression affect drug metabolism, thereby reducing the therapeutic efficacy and altering toxicological response to a drug and which finally causes adverse drug interaction. To screen Tox21 libraries for compounds that activate hPXR-mediated CYP3A4 gene expression, PXR-Luc HepG2 cells were used.
PXR-Luc HepG2 cells were dispensed at 2,000 per well in 5uL of assay medium containing 5% charcoal-stripped FBS into white solid bottom 1536-well plates (Corning Life Sciences, Corning, NY) using a Multidrop Combi (Thermo Scientific, Waltham, MA) dispenser. The assay plates were incubated at 37 C and 5% CO2 for 5hr, and then 23nL of compounds dissolved in DMSO and positive control were transferred using a Pintool station (Wako, San Diego, CA). The assay plates were incubated at 37C and 5% CO2 for 24hr. For luciferase read, 4uL of ONE-Glo reagent (Promega Corporation, Madison, WI) was added to each well of the assay plates using Flying Reagent Dispenser (FRD, Aurora Discovery, San Diego, CA) and incubated the assay plates at room temperature for 30min. The luminescence signal was quantified using a ViewLux plate reader (Perkin Elmer, Shelton, CT).
With `Nc1c(Cl)cc([N+](=O)[O-])cc1Cl` the Potency was 27.5 µM (active).
With `O=c1oc2ccccc2c(O)c1C(CC(O)c1ccc(-c2ccc(Br)cc2)cc1)c1ccccc1` (stereo not given) the Potency was “inactive”.
In the case of `CCCCCCCCOC(=O)c1ccccc1C(=O)OCCCCCCCC`, the Potency is reported as 68.4 µM (active) and inactive.
In the case of `CCCCCCOC(=O)c1ccccc1C(=O)OCCCCCC`, the Potency is reported as 55.6 µM (active) and inactive.
`COP(=S)(OC)Oc1cc(Cl)c(Cl)cc1Cl` was tested, and the Potency was 30.4 µM (active) and inactive.
`O=C(CCl)c1ccccc1` was tested, and the Potency was 62 µM (active).
`Cc1cc(C)cc(C)c1` was tested, and the Potency was “inactive”.
In the case of `CC(C)NC(C)C`, the Potency is reported as “inactive”.
In the case of `C=CC(=O)OCCO`, the Potency is reported as “inactive”.
For `CN(C)C(=O)Nc1ccc(Cl)cc1`, the Potency was “inactive”.
With `O=C(O)CC[N+](=O)[O-]` the Potency was “inactive”.
In the case of `O=C(NC(=O)c1c(F)cccc1F)Nc1ccc(Cl)cc1`, the Potency is reported as 2.44 µM (active) and inactive.
With `CCN(CC)C(=O)/C(Cl)=C(\C)OP(=O)(OC)OC` the Potency was “inactive and 54.5 µM (active)”.
With `Nc1ccncc1` the Potency was “inactive”.
In the case of `CCOc1cc(Oc2ccc(C(F)(F)F)cc2Cl)ccc1[N+](=O)[O-]`, the Potency is reported as 27.6 µM (active) and 17.2 µM (active).
For `Oc1cc(Cl)ccc1Cl`, the Potency was “inactive”.
For `CCC(C)c1ccc(O)cc1` (stereo not given), the Potency was “inactive”.
`CC(C)(C)c1ccccc1O` was tested, and the Potency was “inactive”.
In the case of `CCC(=O)O[C@H]1CC[C@H]2[C@@H]3CCC4=CC(=O)CC[C@]4(C)[C@H]3CC[C@]12C`, the Potency is reported as “inactive”.
With `CCC(C)(C)c1ccc(O)cc1` the Potency was “inactive”.
In the case of `Brc1ccc(Oc2cc(Br)c(Br)cc2Br)c(Br)c1`, the Potency is reported as 17.2 µM (active) and 30.9 µM (active).
For `COP(=S)(OC)Oc1ccc([N+](=O)[O-])cc1`, the Potency was “inactive”.
`Clc1nc(Cl)nc(Cl)n1` was tested, and the Potency was “inactive”.
For `OCC(O)CO`, the Potency was “inactive”.
`CC(C)C(=O)OCC(C)(C)C(OC(=O)C(C)C)C(C)C` (stereo not given) was tested, and the Potency was “inactive”.
For `Oc1ccc(-c2ccccc2)cc1`, the Potency was 60.3 µM (active) and 54.5 µM (active).
With `Cc1ccccc1[N+](=O)[O-]` the Potency was “inactive”.
In the case of `c1cc(OCC2CO2)ccc1Cc1ccc(OCC2CO2)cc1` (stereo not given), the Potency is reported as 68.9 µM (active) and 61.1 µM (active).
With `Nc1ccc(-c2ccc(N)c(N)c2)cc1N` the Potency was 24.3 µM (active).
With `Nc1cccnc1` the Potency was “inactive”.
With `c1ccc(P(c2ccccc2)c2ccccc2)cc1` the Potency was 55.5 µM (active) and 30.6 µM (active).
For `N#CCCCl`, the Potency was “inactive”.
With `N#Cc1cc(Br)c(O)c(Br)c1` the Potency was 68.5 µM (active) and inactive.
In the case of `COc1ccc(C(CN(C)C)C2(O)CCCCC2)cc1` (stereo not given), the Potency is reported as “inactive”.
With `CCCCOCCOP(=O)(OCCOCCCC)OCCOCCCC` the Potency was 10.9 µM (active) and 19.3 µM (active).
In the case of `CC(C)N(C(=O)SCC(Cl)=C(Cl)Cl)C(C)C`, the Potency is reported as “inactive”.
In the case of `CC(O)CCO` (stereo not given), the Potency is reported as “inactive”.
`CCOCN(C(=O)CCl)c1c(C)cccc1CC` was tested, and the Potency was 2.58 µM (active).
`CC(C)(c1cc(Cl)c(O)c(Cl)c1)c1cc(Cl)c(O)c(Cl)c1` was tested, and the Potency was 54.5 µM (active) and 43.3 µM (active).
For `C#CCOS(=O)OC1CCCCC1Oc1ccc(C(C)(C)C)cc1` (stereo not given), the Potency was 8.64 µM (active) and 6.86 µM (active).
